GCN5L2 inh – inhibitors of human GCN5L2 histone acetyltransferase. Q92830. GCN5L2 HAT assay, ThioGlo1 CoA-SH fluorescence. Potency, µM (highest dose often 58.9 µM), without a hit: top-dose activity change, negative = inhibition, most hits filed as inhibitors. 390,000 compounds, 0.21% hits. AID 504327
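ThioGlo1-coupled HAT assay: 20nM GCN5L2, 70uM acetyl-CoA, 75uM H3(1-25) peptide, pH 7.5. Fluorescence read at 340/540nm at start and after 20 min at room temperature.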
VDR inhibitor – inhibitors of human vitamin D receptor | P11473 | VDR-SRC2-3 peptide fluorescence polarization, 2 h | Potency, µM, for inactives: max response, negative = inhibition, usual class: inhibitors | 400,000 compounds, 0.93% hits | AID 504847
Target sequence (P11473 whole entry, looked up): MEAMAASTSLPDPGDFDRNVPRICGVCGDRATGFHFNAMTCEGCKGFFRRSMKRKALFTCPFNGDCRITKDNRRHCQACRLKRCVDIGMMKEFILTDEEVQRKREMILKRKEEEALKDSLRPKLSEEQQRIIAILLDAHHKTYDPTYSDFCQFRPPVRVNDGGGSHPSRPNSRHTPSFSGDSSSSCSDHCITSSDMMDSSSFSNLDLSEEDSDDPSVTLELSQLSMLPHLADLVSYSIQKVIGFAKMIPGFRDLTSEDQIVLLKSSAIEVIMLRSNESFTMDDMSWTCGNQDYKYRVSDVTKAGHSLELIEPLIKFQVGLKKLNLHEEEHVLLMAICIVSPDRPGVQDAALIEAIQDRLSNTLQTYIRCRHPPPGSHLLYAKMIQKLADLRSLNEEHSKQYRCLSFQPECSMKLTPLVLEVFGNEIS
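Fluorescence polarization assay of small-molecule disruption of VDR binding to coregulator peptide SRC2-3. Compounds and controls pin-transferred, then read after 2 h incubation at ambient room temperature.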
GLS inhibitor – blocks human kidney-isoform glutaminase activity; O94925; AID 624170; 410,000 compounds, 0.21% hits; GLS enzymatic activity, qHTS titration; Potency, µM (series often up to 45.5 µM), for the others: at the highest dose activity change, negative = inhibition, most hits filed as inhibitors
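hKGA; 45 mM KH2PO4 pH 8.2 + 0.02% Tween-20; cpd via pin tool; 1 mM Gln soln; GluOx/HRP/Amplex Red; RT 30 min; fluor. t0 & final.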
rTrxR1 inhibitor – blocks rat thioredoxin reductase 1; O89049; recombinant rTrxR1, NADPH fluorescence consumption, selenite substrate; Potency, µM (highest dose often 114 µM), for inactives: top-dose activity change, negative = inhibition, most hits filed as inhibitors; 390,000 compounds, 1% hits; further: nearly all actives have a fitted effect of over 65% in size
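Rat TrxR1 (90 nM in the dispensed reagent) was pre-reduced with 400 uM NADPH for 5 min at room temperature, then incubated with compound for 15 min. After 400 uM selenite was added, NADPH fluorescence (Ex 340/Em 450 nm) was followed for 8 min.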
TrxR1 substrate – substrates of rat thioredoxin reductase 1 | O89049 | purified TrxR1 substrate turnover, NADPH consumption readout | Potency, µM (series often up to 114 µM), without a hit: top-dose activity change, negative = substrate turnover | 390,000 compounds, 0.01% hits | AID 588456; further: nearly all actives have a fitted effect of over 50% in size
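Rat TrxR1, dispensed at 90 nM, was prereduced with 400 uM NADPH (final) for 5 min at ~22 deg C, then incubated with compound 15 min before 400 uM selenite. A first-read NADPH fluorescence drop versus no-compound background flagged substrates.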
Sfp inh – Sfp phosphopantetheinyl transferase inhibition; Q9F4F7; Biochemical Sfp PPTase activity, qHTS; Potency, µM, for the others: largest response in the series, negative = inhibition, hits mostly inhibitors; 310,000 compounds, 3.5% hits; AID 1490;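 further: the enzyme is Sfp with the accession as filed and its product quenches rhodamine fluorescence; 0% = enzyme reaction without inhibitor and -100% = no enzyme wells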
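Fluorescence-quenching assay: 15 nM Sfp-PPTase preincubated 15 min at room temperature with compound, then 5 uM rhodamine-CoA and 12.5 uM BHQ-2-labelled YbbR peptide added. Fluorescence (ex 525/em 598 nm) read at start and after 30 min; difference gives rate.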
Numbers without * were called inactive; ? = inconclusive; / = not tested or not shown; [ ] = another dose, or the depositor's remark. Compounds with a hit are over-represented: about 3.8% of the library has one in this group of screens. The call rests on the fitted dose curve; in most records, active means well fitted curve in the direction sought with a large enough effect; inconclusive means small, poorly fitted or top-dose-only effect, or another doubt; inactive means no such curve, though single readings can be large; an effect the other way counts as inactive or inconclusive. Unless noted, on the % scale 0 is the no-effect control and ±100 the full control effect; potency means the concentration at half of the fitted maximal effect.

SMILES	GCN5L2 inh	VDR inhibitor	GLS inhibitor	rTrxR1 inhibitor	TrxR1 substrate	Sfp inh
COc1cccc(C2C(C(=O)OC(C)C)=C(C)N=c3s/c(=C\c4ccc(C(=O)O)cc4)c(=O)n32)c1 (stereo not drawn)	-19%	89µM*	-2%	11%	5%	-24%
CCCC(=O)N(CCN(C(=O)CCC)c1ccccc1)c1ccccc1	-3%	8%	1%	7%	6%	14%
Cc1noc(C)c1C(=O)N1CCC1(C)C(=O)NS(=O)(=O)c1ccc(Cl)cc1 (stereo not drawn)	/	/	4%	/	/	/
O=C(c1ccc([N+](=O)[O-])o1)N1CCN(c2nc3c(Cl)cccc3s2)CC1	-24%	-9%	-5%	40µM*	-8%	/
Cc1noc(NS(=O)(=O)c2cccc3c(N(C)C)cccc23)c1C	?	25µM*	/	/	/	50µM*
COCCNC(=S)NNc1cccc(C(=O)O)c1	-8%	?	?	6%[57.1 µM]	-3%[57.1 µM]	7.1µM*
CC(=O)c1c(C)[nH]c(C(=O)NNC(=O)COc2cc(C)cc(C)c2)c1C	-1%	-9%	4%	2%	3%	/
O=C(O)c1ccc(N2C(=O)CSC2=S)cc1	/	12%	6%	-9%	-9%	/
O=C(C=Cc1ccc(Cl)s1)c1ccc(Cl)s1	/	?	-1%	?	-3%	/
O=C(C1=C(O)C(=O)N(CCN2CCOCC2)C1c1ccco1)c1cc2ccccc2o1 (stereo not drawn)	-1%	4%	-2%	?	-1%	8%
Cc1ccc2c(c1)c(CC(NC(=O)c1ccccc1Oc1ccccc1)C(=O)O)cn2C(=O)OCc1ccccc1 (stereo not drawn)	10µM*	32µM*	/	/	/	-18%
CC1(C)CC(=O)c2cnc(NC(=O)CSC(=S)N3CCCCC3)nc2C1	-2%	0%	6%	14%[57.1 µM]	8%[57.1 µM]	8%
Cc1cc(C(=O)O)c(CSc2ncn[nH]2)o1	19%	4%	10%	-19%	-9%	-8%
CCN1Cc2c(cc(OC)c(OC)c2OC)-c2ccccc2S1(=O)=O	-3%	-10%	0%	4%	10%	/
COc1ccc2c(c1)OC[C@H]1[C@H]2N2C(=O)c3cc(OC)ccc3NC(=O)[C@@]2(C)[C@H]1c1ccccc1	-10%	-12%	-1%	33%	10%	/
CCN(CC)CCOc1cccc(C(C)C)c1	-1%	6%	-1%	-2%	3%	-6%
Cc1ccc(Cn2c(SCCN3CCCCC3)nc3c2c(=O)[nH]c(=O)n3C)cc1	7%	89µM*	-8%	16%[57.1 µM]	6%[57.1 µM]	11µM*
Cn1c(SCC(=O)NC2CCCC2)nnc1-c1cccs1	1%	0%	2%	8%	1%	12%
Cc1ccc2nc(SCC(=O)c3ccc(O)cc3O)[nH]c2c1	-6%	-9%	16%	6%	-1%	50µM*
O=C(Nc1nc(=O)[nH]s1)c1ccccc1	-5%	6%	1%	22%[11.4 µM]	11%[11.4 µM]	-4%
CC(C)(C)c1cc(C(=S)N2CCCC2)cc(C(C)(C)C)c1O	-5%	?	-19%	14%	-6%	40µM*
C[C@@H](C(=O)Nc1nc(-c2ccccn2)cs1)N1C(=O)C2CCCCC2C1=O (stereo partly drawn)	?	?	-18%	16%[57.1 µM]	1%[57.1 µM]	50µM*
CN[C@H](CC(=O)O)C(=O)O	-5%	-1%	8%	10%[57.1 µM]	9%[57.1 µM]	100µM*
COc1ccc(N2C(=O)[C@@H]3[C@H](C2=O)[C@H]2C=CC=NN2[C@@H]3C(=O)Nc2ccc(Cl)cc2)cc1	-26%	?	0%	-4%	2%	35µM*
CC1CCN(c2nc3c(S(=O)(=O)c4ccccc4)nnn3c3ccc(Cl)cc23)CC1	-2%	0%	2%	5%	19%	/
SMILES	GCN5L2 inh	VDR inhibitor	GLS inhibitor	rTrxR1 inhibitor	TrxR1 substrate	Sfp inh
Cc1ccc(NC(=S)/C(=C(\[O-])c2ccc(Cl)s2)[n+]2cccc(CO)c2)cc1C	-4%	-3%	1%	-120%	1%[57.1 µM]	25µM*
COc1ccc(/C=N/Nc2nncn2N)cc1Br	-2%	22µM*	?	22%[57.1 µM]	-11%	-16%
O=C(NCc1ccccc1)N1CCNCC1	-9%	3%	-5%	18%[57.1 µM]	1%[57.1 µM]	9%
CC(=O)NCCNc1ncnc2ccc(-c3ccoc3)cc12	25µM*	40µM*	/	/	/	-10%
CC1(C(=O)CSc2ncn[nH]2)CCC(=O)O1 (stereo not drawn)	?	/	/	/	/	56µM*
O=C(N/N=C\c1ccc(-c2ccccc2[N+](=O)[O-])o1)C1COc2cc3ccccc3cc2O1 (stereo not drawn)	22µM*	?	0%	-8%[57.1 µM]	-2%[57.1 µM]	17%
COc1ccccc1N1CCN(C(=O)c2cc(-c3ccccc3)on2)CC1	-4%	-5%	-1%	13%	-2%	14%
Cc1ccccc1Nc1nc(CSc2nnc(-c3ccoc3C)n2C)cs1	-1%	-6%	/	50µM*	-7%	20µM*
CCOC(=O)C1Nc2ccc(C)cc2C2C=CCC12 (stereo not drawn)	/	-25%	-16%	5.6µM*	9%[57.1 µM]	/
CCC(C)NC(=O)CSC1=Nc2ccccc2C2=NC(CC(=O)NCc3ccc(F)cc3)C(=O)N12 (stereo not drawn)	-3%	7%	10µM*	-7%	35%	6%
CN1CCN(C2=C(Cl)C(=O)N(c3cccc(Cl)c3)C2=O)CC1	-7%	-8%	2%	?	-9%	-23%
CCOC(=O)c1c(C)[nH]c(C2=NNC(=Nc3ccccc3)SC2)c1C	-5%	?	9%	2%	2%	40µM*
O=C(O)CCC(=O)Nc1ccc(SSc2ccc(NC(=O)CCC(=O)O)cc2)cc1	-13%	?	?	152%[57.1 µM]	-9%[57.1 µM]	18µM*
CC1=CC(=O)C(C(C)C)=C/C1=N/OC(=O)c1cccc([N+](=O)[O-])c1	-5%	-6%	63%	13µM*	7%	?
O=C1C2=C(S[C@@H]3O[C@H](CO)[C@@H](O)[C@H](O)[C@H]3O2)C(=O)c2ccccc21	/	35µM*	/	/	/	?
Cc1ccc2nc(SCc3nc4ccccc4c(=O)[nH]3)[nH]c2c1	-1%	?	-15%	15%[57.1 µM]	2%[57.1 µM]	45µM*
Cc1ccc(N2C(=O)[C@@H]3[C@H](C2=O)[C@H]2C=C(C(=O)c4ccccc4)C=CN2[C@@H]3C(=O)c2ccc(Cl)cc2)cc1	2%	3%	-13%	-22%[57.1 µM]	6%[57.1 µM]	-14%
Cc1cc(NC(=O)Nc2ccc3c(ccn3C)c2)sn1	-7%	2%	29%	0%[57.1 µM]	1%[57.1 µM]	79µM*

Assay outcomes (PubChem)
